From PubChem BioAssay
GLS inh – glutaminase GLS (human) inhibition | O94925 | GLS enzymatic activity, qHTS titration | Potency, µM (series often up to 45.5 µM), inactives show at the highest dose activity change, negative = inhibition, usual class: inhibitors | 410,000 compounds, 0.21% hits; note: % is set by controls: 0 for no effect and ±100 for the full control effect
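Two-point fluorescence kinetic (t0, 30 min RT) for hKGA; glutamate detected via glutamate oxidase–HRP–Amplex Red. Substrate: 1 mM L-glutamine solution; buffer 45 mM KH2PO4, pH 8.2.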
Pol eta inh-1 – inhibitors of human DNA polymerase eta; recombinant Pol eta, fluorescent DNA replication assay; Potency, µM (titrated, usually from 114 µM), for inactives: at the highest dose activity change, negative = inhibition, actives largely listed as inhibitors; Q9Y253; 390,000 compounds, 1.2% hits; note: % is set by controls: 0 for no effect and ±100 for the full control effect
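Pol eta at 10 nM preincubated with compounds 15 min at room temperature; reaction started with fluorescent substrate (50 nM final) and read kinetically at 0 and 10 min.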
APEX1 inh – APE1 (human) endonuclease inhibition. AID 2517. 350,000 compounds, 0.35% hits. recombinant APE1, TAMRA/BHQ-2 abasic DNA cleavage fluorescence. Potency, µM (doses to about 65.8 µM), for the others: at the top dose activity change, negative = inhibition, actives largely listed as inhibitors. P27695;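 note: plate controls were vehicle for no effect and reference inhibitor for full effect; nearly all actives have a fitted effect of over 55% in size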
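Incision of a quenched TAMRA/BHQ-2 THF abasic-site duplex (50 nM) by 0.75 nM APE1, after 15 min compound preincubation, measured as fluorescence increase over three 60 s reads. Values normalized to buffer, DMSO and NSC13755 control wells.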
Pol kappa inh-1 – blocks human DNA polymerase kappa activity. purified Pol kappa, fluorescent DNA synthesis assay, 10 min. 400,000 compounds, 0.53% hits. Potency, µM (titrated, usually from 107 µM), for the others: at the highest dose activity, negative = inhibition, usual class: inhibitors. Q9UBT6; note: % is set by controls: 0 for no effect and ±100 for the full control effect
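Readout: fluorescence, taken kinetically at 0 and 10 min. Conditions: 10 nM Pol kappa, 15 min RT compound preincubation, 50 nM substrate final. Controls: enzyme-free buffer wells.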
Pol iota inh – blocks human DNA polymerase iota activity; Q9UNA4; Pol iota fluorescent replication assay, 10 min; Potency, µM (titrated, usually from 115 µM), inactives show at the highest dose activity, negative = inhibition, hits mostly inhibitors; 390,000 compounds, 1% hits; AID 588590
Target sequence (Q9UNA4 whole entry, looked up): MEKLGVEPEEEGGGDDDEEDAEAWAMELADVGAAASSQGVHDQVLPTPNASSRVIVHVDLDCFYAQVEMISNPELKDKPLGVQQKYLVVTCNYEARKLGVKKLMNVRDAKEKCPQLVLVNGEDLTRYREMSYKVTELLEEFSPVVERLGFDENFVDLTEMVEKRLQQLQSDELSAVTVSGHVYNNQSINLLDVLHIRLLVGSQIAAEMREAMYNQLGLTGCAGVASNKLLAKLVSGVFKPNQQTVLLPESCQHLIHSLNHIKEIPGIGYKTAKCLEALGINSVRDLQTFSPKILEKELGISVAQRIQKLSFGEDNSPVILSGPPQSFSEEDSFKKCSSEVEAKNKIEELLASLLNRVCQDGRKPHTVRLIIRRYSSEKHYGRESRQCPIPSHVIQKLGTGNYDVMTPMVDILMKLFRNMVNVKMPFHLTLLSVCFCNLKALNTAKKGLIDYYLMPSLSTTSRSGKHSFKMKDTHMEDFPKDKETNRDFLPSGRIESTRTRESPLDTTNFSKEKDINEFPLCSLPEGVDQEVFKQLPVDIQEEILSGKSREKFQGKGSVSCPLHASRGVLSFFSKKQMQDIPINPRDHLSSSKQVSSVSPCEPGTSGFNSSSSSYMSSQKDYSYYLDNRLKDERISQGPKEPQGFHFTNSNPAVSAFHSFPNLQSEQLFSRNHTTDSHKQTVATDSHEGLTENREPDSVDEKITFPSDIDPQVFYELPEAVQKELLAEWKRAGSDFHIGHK
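Fluorescent replication assay read twice, at 0 min and 10 min after adding 50 nM (final) substrate. Enzyme (10 nM) and compounds were first incubated 15 min at room temperature; enzyme-free buffer wells were negative controls.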
POLB inh – DNA polymerase beta (human) inhibition; P06746; Potency, µM (series often up to 114 µM), for inactives: at the highest dose activity change, negative = inhibition, actives largely listed as inhibitors; 340,000 compounds, 1.3% hits; Pol beta primer extension/strand displacement, fluorescence kinetic; note: % is set by controls: 0 for no effect and ±100 for the full control effect
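Values derive from four-parameter Hill fits of normalized kinetic data: reads at 0 and 10 min following addition of 50 nM substrate to 10 nM Pol beta preincubated 15 min with compound.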
Pol kappa inh-2 – Pol kappa (human) inhibition, cherry-pick confirmation. Potency, µM, usual class: inhibitors. purified Pol-kappa, fluorescent strand-displacement substrate. AID 720501. shares compounds with Pol eta inh-1. 920 compounds, 76% hits
Pol eta inh-2 – Pol eta (human) inhibition, cherry-pick confirmation; 2,600 compounds, 64% hits; AID 720502; Pol eta primer extension, TAMRA/BHQ fluorescence, 10 min; shares compounds with Pol eta inh-1; Potency, µM, most hits filed as inhibitors
Numbers without * were called inactive; u = inconclusive; x = not tested or not shown; [ ] = dose if it differs, or a comment. An excerpt weighted towards active compounds, which were near 2.4% of everything screened. Calls come from the whole dose curve; as a rule, active = well fitted curve in the direction sought with a large enough effect; inconclusive = small, poorly fitted or top-dose-only effect, or another doubt; inactive = no such curve, though single readings can be large; an effect the other way counts as inactive or inconclusive. Potency is the fitted concentration of half-maximal effect.

SMILES	GLS inh	Pol eta inh-1	APEX1 inh	Pol kappa inh-1	Pol iota inh	POLB inh	Pol eta inh-2	others
COc1ccccc1/C=C1\SC(=S)N(CCC(=O)Nc2ccc(C(=O)O)c(O)c2)C1=O	-2.5%	35.5µM*	-2.9%	-33.6%	u	79.4µM*	u	Pol kappa inh-2=u
Cc1cc(C2(c3ccc(O)c(C)c3)OC(=O)c3ccccc32)ccc1O	-5.0%	u	u	-35.4%	u	35.5µM*	u
Cc1ccccc1NC(=O)C12CC3CCC1(C)C3(C)CO2 (stereo unspecified)	1.9%	-21.4%	2.1%	-10.4%	62.8%	4.1%	x
NC(=O)c1cc([N+](=O)[O-])ccc1NCCc1ccccc1	1.7%	-7.2%	5.0%	-4.7%	28.1%	14.6%	x
COc1ccc(-n2c(NC(=O)c3ccco3)c(C#N)c3nc4ccccc4nc32)cc1	6.6%	20µM*	2.4%	-27.6%	25.6%	-117.2%	84.9*	Pol kappa inh-2=67*
CC(C)(C)c1ccc(C(=O)N/C(=C\c2ccco2)C(=O)O)cc1	14.4%	-15.5%	-7.3%	0.7%	40.9%	u	x
O=C(NN1C(=O)/C(=C/c2ccc(O)c(O)c2)SC1=S)c1ccccc1	2.7%	1.12µM*	12.0%	39.8µM*	22.4µM*	17.8µM*	u
O=C(c1cccnc1)N1C2C=CC(C2)C1(C(F)(F)F)C(F)(F)F (stereo unspecified)	-16.7%	14.1µM*	-14.4%	-7.1%	u	39.8µM*	u
C=CCN(CC=C)S(=O)(=O)c1ncn[nH]1	-0.6%	8.91µM*	-5.4%	u	u	u	u
O=C(O)CN1C(=O)/C(=C\C(Br)=C\c2ccccc2)SC1=S	-22.1%	8.91µM*	-10.8%	u	u	u	23.9*
N#C/C(=C/c1ccc(CNS(=O)(=O)c2ccccc2)o1)C(=O)NCc1ccccc1	-0.9%	-21.3%	15.7%	-9.6%	20.0%	19.1%	x
COc1cc(/C=C2\SC(=O)NC2=O)ccc1Oc1ccc([N+](=O)[O-])cc1[N+](=O)[O-]	15.0%	50.1µM*	1.5%	u	u	89.1µM*	u
CC(=O)Nc1c(O)nc(SCC(=O)Nc2nnc(CC(C)C)s2)[nH]c1=O	22.1%	8.7%	8.3%	-0.6%	3.3%	3.9%	x
CCOc1ccc(/C=C(\C#N)C(=O)NCC2CCCO2)cc1OCC (stereo unspecified)	-3.6%	-3.1%	1.4%	3.4%	44.2%	0.1%	x
O=C(O)COc1ccccc1/C=C1\SC(=S)N(/N=C/c2ccccc2O)C1=O	40.1%	22.4µM*	-4.8%	-27.6%	u	-17.5%	47.8*	Pol kappa inh-2=75.2*
CC1=NN(C(=O)c2ccc(Cn3nc(C)c(Br)c3C)cc2)C(O)(C(F)(F)F)C1 (stereo unspecified)	2.7%	-8.6%	0.1%	-9.0%	-0.4%	0.9%	x
O=C(CSc1nnc(CNC(=O)c2ccccc2)o1)NCc1ccco1	-0.4%	7.8%	-29.8%	-11.0%	-22.1%	0.0%	x
COc1cc2c(cc1OC)-c1cc(Nc3ccc(C(=O)O)cc3)nc(=O)n1CC2	90.9%	35.5µM*	u	-27.1%	u	u	u
COc1ccccc1-c1ccc(/C=C2\C=CC(=O)O2)o1	-0.6%	25.1µM*	u	35.5µM*	20µM*	-99.7%	53.6*
O=C(Nc1ccccc1)c1ccc(N2CCN(c3ccccc3)CC2)c(S(=O)(=O)N2CCOCC2)c1	x	-1.8%	-3.2%	-12.0%	14.3%	-11.0%	x
O=C(CSc1ncnc2sccc12)N1CCCCC1	-1.2%	-20.9%	16.5%	-7.0%	21.4%	x	x
O=C(O)c1ccc2c(c1)C(=O)N(c1cccc(C(=O)/C=C/c3ccccc3)c1)C2=O	7.4%	31.6µM*	23.0%	-12.4%	u	48.2%	60.1*
CCN(CCC(=O)O)c1ccccc1	39.1%	0.8%	0.0%	9.6%	-3.7%	5.7%	x
COc1ccc(/C=C2\CCCCC2=O)cc1	-0.8%	-10.2%	x	-9.2%	40.6%	x	x
COc1ccc2c(c1)c(=O)oc1c(C)c(OC(C)C(=O)N[C@@H](Cc3c[nH]c4ccc(O)cc34)C(=O)O)ccc12 (stereo partly specified)	-35.0%	20µM*	u	u	u	u	47.8*
SMILES	GLS inh	Pol eta inh-1	APEX1 inh	Pol kappa inh-1	Pol iota inh	POLB inh	Pol eta inh-2	others
CCOC(=O)C1=C(O)/C(=C\c2ccc(CNC(=O)C(=O)Nc3ccccc3)o2)N=C1C	-19.6%	10µM*	2.3%	u	17.8µM*	8.91µM*	47.8*	Pol kappa inh-2=53.2*
COc1ccc(Nc2nnc(-c3ccc(C(N)=O)cc3)c3ccccc23)cc1	-32.5%	-9.8%	30.9%	1.4%	109.9%	1.1%	x
COc1ccc([C@H]2C[C@@H](O)[C@H](n3cc(C4CC4)nn3)CN2CC2CCCCC2)cc1	0.2%	-10.8%	x	x	x	x	x
O=C(COC(=O)c1cnccn1)Nc1ncc(Cl)cc1Cl	-5.3%	22.4µM*	-7.4%	-15.8%	u	x	u
O=Nc1c(O)ccc2cc(S(=O)(=O)O)ccc12	25.9%	14.1µM*	x	u	17.8µM*	x	30.1*	Pol kappa inh-2=16.8*
O=C(Nc1cccc(N2C(=O)C3CCCCC3C2=O)c1)c1ccccc1 (stereo unspecified)	1.1%	-9.6%	25.8%	5.8%	20.2%	10.6%	x
O=C(Cc1ccc(Br)cc1)N1CCOCC1	2.7%	-16.7%	50.0%	-3.2%	111.4%	26.2%	x
O=C(COc1ccc(Cl)cc1)NCCNC(=O)c1ccccn1	-10.3%	-3.9%	42.5%	-18.4%	-6.6%	-15.0%	x
CCn1c(SCC(=O)c2ccc(O)c(O)c2)nnc1-c1ccc(C)cc1	24.6%	10µM*	u	28.2µM*	-51.3%	-45.9%	60.1*	Pol kappa inh-2=u
O=C(C1=C[C@@H](c2csc3ccccc23)C[C@@H](OCc2ccc(CO)cc2)O1)N1CCN(Cc2ccccc2)CC1	-3.8%	-17.6%	-2.8%	-2.1%	u	-7.6%	x
CSc1ccccc1NC(=O)CN(C1CCCCC1)S(C)(=O)=O	x	-0.4%	8.2%	-3.9%	12.3%	-16.7%	x
CSc1nc2sc3c(c2c(=O)n1C)CCC3	1.1%	-7.6%	5.7%	9.7%	33.1%	0.3%	x
CC1CN(S(=O)(=O)N2CCOCC2)CCN1S(=O)(=O)N1CCOCC1 (stereo unspecified)	0.0%	-4.1%	1.7%	-12.9%	127.2%	-0.6%	x
